Records with an inconclusive call do not appear. Activity calls are given as the source filed them. Rule for the calls, unless noted: active = hit-call score of the fitted dose curve at least 0.9, where 1 is the maximum; inconclusive = response in the unintended direction; inactive = score below 0.9.
read-out: Cytochrome P450 2C9 (Homo sapiens) (UniProt P11712); test: CLD_CYP2C9_48hr: CellzDirect (CLD) Gene Expression Assay for xenobiotic metabolism (CYP2C9) at 48 hours (AID 2283701; active = hit-call score of the fitted dose curve at least 0.9, where 1 is the maximum; inactive = score below 0.9)
How it was run: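 Primary human hepatocytes (two donor preparations) dosed daily for two days with test chemicals, 0.2% DMSO vehicle; harvested at 48 h. mRNA induction quantified by qNPA chemiluminescence, fitted for gain of signal against DMSO baseline; cytotoxicity annotated from phase-contrast morphology.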

Broad substrate specificity ATP-binding cassette transporter ABCG2 (Homo sapiens), sequence (Q9UNQ0 whole entry, looked up): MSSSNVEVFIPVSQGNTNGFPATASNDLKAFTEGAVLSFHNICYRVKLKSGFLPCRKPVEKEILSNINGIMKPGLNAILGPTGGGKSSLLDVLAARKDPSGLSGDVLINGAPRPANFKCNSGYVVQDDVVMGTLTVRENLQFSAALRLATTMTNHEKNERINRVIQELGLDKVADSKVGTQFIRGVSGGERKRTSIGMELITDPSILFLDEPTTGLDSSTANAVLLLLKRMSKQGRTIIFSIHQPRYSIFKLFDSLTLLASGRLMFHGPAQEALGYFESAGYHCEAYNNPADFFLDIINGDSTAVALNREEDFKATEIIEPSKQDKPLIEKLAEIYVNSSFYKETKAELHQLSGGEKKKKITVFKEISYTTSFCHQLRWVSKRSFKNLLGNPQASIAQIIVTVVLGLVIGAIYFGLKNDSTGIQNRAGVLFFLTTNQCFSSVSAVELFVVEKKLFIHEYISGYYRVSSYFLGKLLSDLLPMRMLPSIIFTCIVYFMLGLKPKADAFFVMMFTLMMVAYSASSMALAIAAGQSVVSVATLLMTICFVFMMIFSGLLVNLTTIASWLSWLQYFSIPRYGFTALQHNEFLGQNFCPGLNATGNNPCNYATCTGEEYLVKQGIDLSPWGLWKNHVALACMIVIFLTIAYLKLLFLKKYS

| SMILES | outcome |
| --- | --- |
| C=CCOC(=O)C(C)(C)OC(=O)c1cc(-n2c(=O)cc(C(F)(F)F)n(C)c2=O)ccc1Cl | inactive |
| Cc1cnc(C2=NC(C)(C(C)C)C(=O)N2)c(C(=O)O)c1 (stereo unspecified) | inactive |
| CC1(C)C(C=C(Cl)Cl)C1C(=O)OC(C#N)c1cccc(Oc2ccccc2)c1 (stereo unspecified) | inactive |
| CCOc1nc(F)cc2nc(S(=O)(=O)Nc3c(Cl)cccc3Cl)nn12 | inactive |
| Cc1cc(C)nc(Nc2ccccc2)n1 | inactive |
| COC(=O)NS(=O)(=O)c1ccc(N)cc1 | inactive |
| CC1(C)CON(Cc2ccccc2Cl)C1=O | inactive |
| CCN(CC)C(=O)C(C)Oc1cccc2ccccc12 (stereo unspecified) | inactive |
| CCOP(=S)(OCC)Oc1nc(Cl)n(C(C)C)n1 | inactive |
| CCCC(=NOCC)C1=C(O)CC(CC(C)SCC)CC1=O (stereo unspecified) | inactive |

read-out: xenobiotic metabolism (CYP1A2), CYP1A2 (gene 1544); test: CLD_CYP1A2_48hr: CellzDirect (CLD) Gene Expression Assay for xenobiotic metabolism (CYP1A2) at 48 hours (AID 2283703)
How it was run: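 Primary human hepatocytes from two donor preparations were dosed daily for two days at multiple concentrations in 0.2% DMSO vehicle. CYP1A2 mRNA was measured at 48 hours by chemiluminescent quantitative nuclease protection assay, with gain of signal fitted versus DMSO and cytotoxicity annotated from morphology.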

| SMILES | AC50 | outcome |
| --- | --- | --- |
| COC(=O)N(C(=O)N1CO[C@@]2(C(=O)OC)Cc3cc(Cl)ccc3C2=N1)c1ccc(OC(F)(F)F)cc1 | 4.25 µM (active) | – |
| Cc1cnc(C2=NC(C)(C(C)C)C(=O)N2)c(C(=O)O)c1 (stereo unspecified) | – | inactive |
| CC(C)Nc1nc(Cl)nc(NC(C)C)n1 | 2.76 µM (active) | – |
| CCN(CC)c1nc(C)cc(OP(=S)(OC)OC)n1 | 7.6 µM (active) | – |
| O=P(O)(O)CCCl | – | inactive |
| COc1cc(Cl)c(OC)cc1Cl | – | inactive |
| Nc1c(Cl)c(Cl)nc(C(=O)O)c1Cl | 5.16 µM (active) | – |
| CC1(C)C(C=C(Cl)Cl)C1C(=O)OC(C#N)c1cccc(Oc2ccccc2)c1 (stereo unspecified) | 14.6 µM (active) | – |
| CNC(=O)N(C)c1nnc(C(C)(C)C)s1 | – | inactive |
| O=C(Nc1ccccc1-c1ccc(Cl)cc1)c1cccnc1Cl | 4.95 µM (active) | – |
| CCC(C)n1c(=O)[nH]c(C)c(Br)c1=O (stereo unspecified) | 11.8 µM (active) | – |
| CCOC(=O)C(C)OC(=O)c1cc(Oc2ccc(C(F)(F)F)cc2Cl)ccc1[N+](=O)[O-] (stereo unspecified) | 20 µM (active) | – |
| CC(C)(C)C(=O)C(Oc1ccc(Cl)cc1)n1cncn1 (stereo unspecified) | 12.9 µM (active) | – |
| Nc1cnn(-c2ccccc2)c(=O)c1Cl | 4.24 µM (active) | – |
| CCOc1nc(F)cc2nc(S(=O)(=O)Nc3c(Cl)cccc3Cl)nn12 | – | inactive |
| CS(=O)(=O)c1cc(C(F)(F)F)ccc1C(=O)c1cnoc1C1CC1 | 20 µM (active) | – |
| CC(C)NC(=O)N1CC(=O)N(c2cc(Cl)cc(Cl)c2)C1=O | 4.68 µM (active) | – |
| Cc1cc(C)nc(Nc2ccccc2)n1 | 7.9 µM (active) | – |
| COC(=O)NS(=O)(=O)c1ccc(N)cc1 | – | inactive |
| CC(C)N1C(=O)c2ccccc2NS1(=O)=O | – | inactive |
| COP(=S)(OC)Oc1ccc([N+](=O)[O-])c(C)c1 | 3.97 µM (active) | – |
| CCCCOCN(C(=O)CCl)c1c(CC)cccc1CC | 9.38 µM (active) | – |
| CC1(C)CON(Cc2ccccc2Cl)C1=O | – | inactive |
| Cc1ccc(N=CN(C)C=Nc2ccc(C)cc2C)c(C)c1 | 0.673 µM (active) | – |
| CCN(CC)C(=O)C(C)Oc1cccc2ccccc12 (stereo unspecified) | 5.76 µM (active) | – |
| COc1ccc(-c2ccccc2)cc1NNC(=O)OC(C)C | 0.127 µM (active) | – |
| N#Cc1c[nH]cc1-c1cccc2c1OC(F)(F)O2 | 2.37 µM (active) | – |
| CCOP(=S)(OCC)Oc1nc(Cl)n(C(C)C)n1 | 5.78 µM (active) | – |
| CCNC(=O)NC(=O)C(C#N)=NOC | – | inactive |
| CCCC(=NOCC)C1=C(O)CC(CC(C)SCC)CC1=O (stereo unspecified) | – | inactive |

read-out: Broad substrate specificity ATP-binding cassette transporter ABCG2 (Homo sapiens) (UniProt Q9UNQ0); test: CLD_ABCG2_48hr: CellzDirect (CLD) Gene Expression Assay for ABC Transporter (ABCG2) at 48 hours (AID 2283704);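 for AC50: potency for induction of ABCG2 mRNA above the DMSO baseline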
How it was run: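 Primary human hepatocytes from two donors, dosed daily for 2 days, 0.2% DMSO vehicle, several concentrations. ABCG2 mRNA at 48 h by qNPA chemiluminescence, gain fitted versus DMSO; cytotoxicity flagged by morphology.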

| SMILES | outcome | AC50 |
| --- | --- | --- |
| C=CCOC(=O)C(C)(C)OC(=O)c1cc(-n2c(=O)cc(C(F)(F)F)n(C)c2=O)ccc1Cl | inactive | – |
| COc1cc(Cl)c(OC)cc1Cl | inactive | – |
| Cn1c(-c2ccccc2)cc(-c2ccccc2)[n+]1C | inactive | – |
| CCSC(=O)N1CCCCCC1 | inactive | – |
| CNC(=O)N(C)c1nnc(C(C)(C)C)s1 | inactive | – |
| CC(C)(C)C(=O)C(Oc1ccc(Cl)cc1)n1cncn1 (stereo unspecified) | inactive | – |
| Nc1cnn(-c2ccccc2)c(=O)c1Cl | inactive | – |
| CS(=O)(=O)c1cc(C(F)(F)F)ccc1C(=O)c1cnoc1C1CC1 | inactive | – |
| COP(=S)(OC)Oc1ccc([N+](=O)[O-])c(C)c1 | inactive | – |
| Cc1ccc(N=CN(C)C=Nc2ccc(C)cc2C)c(C)c1 | – | 17.4 µM (active) |
| COc1ccc(-c2ccccc2)cc1NNC(=O)OC(C)C | inactive | – |
| CCNC(=O)NC(=O)C(C#N)=NOC | inactive | – |
| CN=C=S | inactive | – |

read-out: xenobiotic metabolism (CYP1A1), CYP1A1 (gene 1543); test: CLD_CYP1A1_48hr: CellzDirect (CLD) Gene Expression Assay for xenobiotic metabolism (CYP1A1) at 48 hours (AID 2283705)
How it was run: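 Primary human hepatocytes from two donors dosed daily for two days at multiple concentrations, 0.2% DMSO vehicle; CYP1A1 mRNA induction at 48 h by qNPA chemiluminescence. Cytotoxicity noted by phase-contrast morphology.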

| SMILES | outcome | AC50 |
| --- | --- | --- |
| CCSC(=O)N1CCCCCC1 | inactive | – |
| CC1(C)C(C=C(Cl)Cl)C1C(=O)OC(C#N)c1cccc(Oc2ccccc2)c1 (stereo unspecified) | inactive | – |
| CNC(=O)N(C)c1nnc(C(C)(C)C)s1 | inactive | – |
| CCOC(=O)C(C)OC(=O)c1cc(Oc2ccc(C(F)(F)F)cc2Cl)ccc1[N+](=O)[O-] (stereo unspecified) | – | 20 µM (active) |
| CC(C)(C)C(=O)C(Oc1ccc(Cl)cc1)n1cncn1 (stereo unspecified) | – | 8.65 µM (active) |
| CCOc1nc(F)cc2nc(S(=O)(=O)Nc3c(Cl)cccc3Cl)nn12 | inactive | – |
| CC(C)NC(=O)N1CC(=O)N(c2cc(Cl)cc(Cl)c2)C1=O | – | 12.3 µM (active) |
| COP(=S)(OC)Oc1ccc([N+](=O)[O-])c(C)c1 | – | 20 µM (active) |
| CCCCOCN(C(=O)CCl)c1c(CC)cccc1CC | – | 11.5 µM (active) |
| Cc1ccc(N=CN(C)C=Nc2ccc(C)cc2C)c(C)c1 | – | 5.87 µM (active) |
| COc1ccc(-c2ccccc2)cc1NNC(=O)OC(C)C | inactive | – |
| N#Cc1c[nH]cc1-c1cccc2c1OC(F)(F)O2 | – | 31.8 µM (active) |
| CCOP(=S)(OCC)Oc1nc(Cl)n(C(C)C)n1 | – | 5.35 µM (active) |
